B1: TCAG (dsDNA)
DNA 1: GCTATCTAGTGCTCAGTACGCACTGTCAGAGGAAACTTCTGGCAGGACCAGGTCATGAGATCGGAAGAGCACACGTCTGAACTCCAGTCA
DNA 2: TGACTGGAGTTCAGACGTGTGCTCTTCCGATCTCATGACCTGGTCCTGCCAGAAGTTTCCTCTGACAGTGCGTACTGAGCACTAGATAGC
RNA: AAUUUCUACUCUUGUAGAUAGGAAACUUCUGGCAGGACC
B2: TGGC (dsDNA)
DNA 1: GCTATCTAGTGCTCAGTACGCACTGTGGCAGGAAACTTCTGGCAGGACCAGGTCATGAGATCGGAAGAGCACACGTCTGAACTCCAGTCA
DNA 2: TGACTGGAGTTCAGACGTGTGCTCTTCCGATCTCATGACCTGGTCCTGCCAGAAGTTTCCTGCCACAGTGCGTACTGAGCACTAGATAGC
RNA: AAUUUCUACUCUUGUAGAUAGGAAACUUCUGGCAGGACC
B3: TCAT (dsDNA)
DNA 1: GCTATCTAGTGCTCAGTACGCACTGTCATAGGAAACTTCTGGCAGGACCAGGTCATGAGATCGGAAGAGCACACGTCTGAACTCCAGTCA
DNA 2: TGACTGGAGTTCAGACGTGTGCTCTTCCGATCTCATGACCTGGTCCTGCCAGAAGTTTCCTATGACAGTGCGTACTGAGCACTAGATAGC
RNA: AAUUUCUACUCUUGUAGAUAGGAAACUUCUGGCAGGACC
B4: GTAC (dsDNA)
DNA 1: GCTATCTAGTGCTCAGTACGCACTGGTACAGGAAACTTCTGGCAGGACCAGGTCATGAGATCGGAAGAGCACACGTCTGAACTCCAGTCA
DNA 2: TGACTGGAGTTCAGACGTGTGCTCTTCCGATCTCATGACCTGGTCCTGCCAGAAGTTTCCTGTACCAGTGCGTACTGAGCACTAGATAGC
RNA: AAUUUCUACUCUUGUAGAUAGGAAACUUCUGGCAGGACC
B5: ACGC (dsDNA)
DNA 1: GCTATCTAGTGCTCAGTACGCACTGACGCAGGAAACTTCTGGCAGGACCAGGTCATGAGATCGGAAGAGCACACGTCTGAACTCCAGTCA
DNA 2: TGACTGGAGTTCAGACGTGTGCTCTTCCGATCTCATGACCTGGTCCTGCCAGAAGTTTCCTGCGTCAGTGCGTACTGAGCACTAGATAGC
RNA: AAUUUCUACUCUUGUAGAUAGGAAACUUCUGGCAGGACC
B6: TGGG (dsDNA)
DNA 1: GCTATCTAGTGCTCAGTACGCACTGTGGGAGGAAACTTCTGGCAGGACCAGGTCATGAGATCGGAAGAGCACACGTCTGAACTCCAGTCA
DNA 2: TGACTGGAGTTCAGACGTGTGCTCTTCCGATCTCATGACCTGGTCCTGCCAGAAGTTTCCTCCCACAGTGCGTACTGAGCACTAGATAGC
RNA: AAUUUCUACUCUUGUAGAUAGGAAACUUCUGGCAGGACC
B7: TGCG (dsDNA)
DNA 1: GCTATCTAGTGCTCAGTACGCACTGTGCGAGGAAACTTCTGGCAGGACCAGGTCATGAGATCGGAAGAGCACACGTCTGAACTCCAGTCA
DNA 2: TGACTGGAGTTCAGACGTGTGCTCTTCCGATCTCATGACCTGGTCCTGCCAGAAGTTTCCTCGCACAGTGCGTACTGAGCACTAGATAGC
RNA: AAUUUCUACUCUUGUAGAUAGGAAACUUCUGGCAGGACC
B8: TGAG (dsDNA)
DNA 1: GCTATCTAGTGCTCAGTACGCACTGTGAGAGGAAACTTCTGGCAGGACCAGGTCATGAGATCGGAAGAGCACACGTCTGAACTCCAGTCA
DNA 2: TGACTGGAGTTCAGACGTGTGCTCTTCCGATCTCATGACCTGGTCCTGCCAGAAGTTTCCTCTCACAGTGCGTACTGAGCACTAGATAGC
RNA: AAUUUCUACUCUUGUAGAUAGGAAACUUCUGGCAGGACC
B9: GCGG (dsDNA)
DNA 1: GCTATCTAGTGCTCAGTACGCACTGGCGGAGGAAACTTCTGGCAGGACCAGGTCATGAGATCGGAAGAGCACACGTCTGAACTCCAGTCA
DNA 2: TGACTGGAGTTCAGACGTGTGCTCTTCCGATCTCATGACCTGGTCCTGCCAGAAGTTTCCTCCGCCAGTGCGTACTGAGCACTAGATAGC
RNA: AAUUUCUACUCUUGUAGAUAGGAAACUUCUGGCAGGACC
B10: TGCT (dsDNA)
DNA 1: GCTATCTAGTGCTCAGTACGCACTGTGCTAGGAAACTTCTGGCAGGACCAGGTCATGAGATCGGAAGAGCACACGTCTGAACTCCAGTCA
DNA 2: TGACTGGAGTTCAGACGTGTGCTCTTCCGATCTCATGACCTGGTCCTGCCAGAAGTTTCCTAGCACAGTGCGTACTGAGCACTAGATAGC
RNA: AAUUUCUACUCUUGUAGAUAGGAAACUUCUGGCAGGACC
B11: AAGC (dsDNA)
DNA 1: GCTATCTAGTGCTCAGTACGCACTGAAGCAGGAAACTTCTGGCAGGACCAGGTCATGAGATCGGAAGAGCACACGTCTGAACTCCAGTCA
DNA 2: TGACTGGAGTTCAGACGTGTGCTCTTCCGATCTCATGACCTGGTCCTGCCAGAAGTTTCCTGCTTCAGTGCGTACTGAGCACTAGATAGC
RNA: AAUUUCUACUCUUGUAGAUAGGAAACUUCUGGCAGGACC
B12: TGAT (dsDNA)
DNA 1: GCTATCTAGTGCTCAGTACGCACTGTGATAGGAAACTTCTGGCAGGACCAGGTCATGAGATCGGAAGAGCACACGTCTGAACTCCAGTCA
DNA 2: TGACTGGAGTTCAGACGTGTGCTCTTCCGATCTCATGACCTGGTCCTGCCAGAAGTTTCCTATCACAGTGCGTACTGAGCACTAGATAGC
RNA: AAUUUCUACUCUUGUAGAUAGGAAACUUCUGGCAGGACC
B13: TGAC (dsDNA)
DNA 1: GCTATCTAGTGCTCAGTACGCACTGTGACAGGAAACTTCTGGCAGGACCAGGTCATGAGATCGGAAGAGCACACGTCTGAACTCCAGTCA
DNA 2: TGACTGGAGTTCAGACGTGTGCTCTTCCGATCTCATGACCTGGTCCTGCCAGAAGTTTCCTGTCACAGTGCGTACTGAGCACTAGATAGC
RNA: AAUUUCUACUCUUGUAGAUAGGAAACUUCUGGCAGGACC

molecular target: dAsCas12a S542R (Acidaminococcus sp., UniProt U2UMQ6 1-1307, S542R;D908A;E993A;D1235A); experiment: Spec-seq (native PAGE EMSA with sequencing of bound and unbound); 25 mM Tris-HCl pH 7.4, 150 mM KCl, 5 mM MgCl2, 10% glycerol, 1 mM DTT, 40 ng/uL salmon sperm DNA; 400 nM Cas12a, 480 nM crRNA, 50 nM library, 37 C 1 h; native PAGE at room temperature; high values mean tight binding; settings: protein: recombinant
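Further: relative affinity from the bound to unbound sequence frequency ratio in Spec-seq.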

**Q.** B1 was tested. Which binding signal did it give?
**A.** -7.87 lnKA

**Q.** How did the binding signal turn out when B2 was run?
**A.** -8.19 lnKA

**Q.** With B3 as the binder, how does the binding signal read?
**A.** -8.4 lnKA

**Q.** How did the binding signal turn out when B6 was run?
**A.** -8.57 lnKA

**Q.** For B7, which binding signal is on record?
**A.** -8.2 lnKA

**Q.** Which binding signal does the source give for B8 here?
**A.** -8.4 lnKA

**Q.** For B10, which binding signal is on record?
**A.** -8.2 lnKA

**Q.** B12 was tested. Which binding signal did it give?
**A.** -8.47 lnKA

**Q.** How did the binding signal turn out when B13 was run?
**A.** -8.67 lnKA

molecular target: d-enCas12a (Acidaminococcus sp., UniProt U2UMQ6 1-1307, E174R;S542R;K548R;D908A;E993A;D1235A); experiment: as above; settings: protein: recombinant

**Q.** For B1, which binding signal is on record?
**A.** -5.78 lnKA

**Q.** With B2 as the binder, how does the binding signal read?
**A.** -5.4 lnKA

**Q.** For B3, which binding signal is on record?
**A.** -5.72 lnKA

**Q.** How did the binding signal turn out when B4 was run?
**A.** -5 lnKA

**Q.** For B5, which binding signal is on record?
**A.** -5.66 lnKA

**Q.** B6 was tested. Which binding signal did it give?
**A.** -5.93 lnKA

**Q.** How did the binding signal turn out when B7 was run?
**A.** -3.38 lnKA

**Q.** Which binding signal does the source give for B8 here?
**A.** -5.65 lnKA

**Q.** B9 was tested. Which binding signal did it give?
**A.** -5.85 lnKA

**Q.** For B10, which binding signal is on record?
**A.** -4 lnKA

**Q.** How did the binding signal turn out when B11 was run?
**A.** -5.85 lnKA

**Q.** Which binding signal does the source give for B12 here?
**A.** -5.85 lnKA

**Q.** With B13 as the binder, how does the binding signal read?
**A.** -5.25 lnKA

molecular target: d-enCas12a-Ultra (Acidaminococcus sp., UniProt U2UMQ6 1-1307, E174R;S542R;K548R;M537R;F870L;D908A;E993A;D1235A); experiment: as above; settings: protein: recombinant

**Q.** B1 was tested. Which binding signal did it give?
**A.** -3.45 lnKA

**Q.** B2 was tested. Which binding signal did it give?
**A.** -3.03 lnKA

**Q.** With B3 as the binder, how does the binding signal read?
**A.** -3.42 lnKA

**Q.** How did the binding signal turn out when B4 was run?
**A.** -1.95 lnKA

**Q.** B5 was tested. Which binding signal did it give?
**A.** -3.42 lnKA

**Q.** For B6, which binding signal is on record?
**A.** -3.42 lnKA

**Q.** Which binding signal does the source give for B7 here?
**A.** -0.977 lnKA

**Q.** Which binding signal does the source give for B8 here?
**A.** -3.4 lnKA

**Q.** Which binding signal does the source give for B9 here?
**A.** -3.63 lnKA

**Q.** With B10 as the binder, how does the binding signal read?
**A.** -1.2 lnKA

**Q.** Which binding signal does the source give for B11 here?
**A.** -3.34 lnKA

**Q.** Which binding signal does the source give for B12 here?
**A.** -3.37 lnKA

**Q.** With B13 as the binder, how does the binding signal read?
**A.** -2.74 lnKA

Reference: PMC8222333, “AsCas12a ultra nuclease facilitates the rapid generation of therapeutic cell medicines”
